The values below come from paper PMC4336329 (PLoS ONE, 2015).

Each structure is given as a SMILES string. Hit rate of the full screen: of about 310,000 compounds, about 14,000 (4.5%) showed an effect of 50% or more. The effect is printed as a negative number. The list comes from a sample in which strong results are over-represented; it also holds similar structures and randomly drawn compounds.
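Note: peak tail current of the secondary pulse compared with the same well before compound.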

human ether-à-go-go-related gene (hERG) potassium channel, sequence (Q12809 whole entry, looked up): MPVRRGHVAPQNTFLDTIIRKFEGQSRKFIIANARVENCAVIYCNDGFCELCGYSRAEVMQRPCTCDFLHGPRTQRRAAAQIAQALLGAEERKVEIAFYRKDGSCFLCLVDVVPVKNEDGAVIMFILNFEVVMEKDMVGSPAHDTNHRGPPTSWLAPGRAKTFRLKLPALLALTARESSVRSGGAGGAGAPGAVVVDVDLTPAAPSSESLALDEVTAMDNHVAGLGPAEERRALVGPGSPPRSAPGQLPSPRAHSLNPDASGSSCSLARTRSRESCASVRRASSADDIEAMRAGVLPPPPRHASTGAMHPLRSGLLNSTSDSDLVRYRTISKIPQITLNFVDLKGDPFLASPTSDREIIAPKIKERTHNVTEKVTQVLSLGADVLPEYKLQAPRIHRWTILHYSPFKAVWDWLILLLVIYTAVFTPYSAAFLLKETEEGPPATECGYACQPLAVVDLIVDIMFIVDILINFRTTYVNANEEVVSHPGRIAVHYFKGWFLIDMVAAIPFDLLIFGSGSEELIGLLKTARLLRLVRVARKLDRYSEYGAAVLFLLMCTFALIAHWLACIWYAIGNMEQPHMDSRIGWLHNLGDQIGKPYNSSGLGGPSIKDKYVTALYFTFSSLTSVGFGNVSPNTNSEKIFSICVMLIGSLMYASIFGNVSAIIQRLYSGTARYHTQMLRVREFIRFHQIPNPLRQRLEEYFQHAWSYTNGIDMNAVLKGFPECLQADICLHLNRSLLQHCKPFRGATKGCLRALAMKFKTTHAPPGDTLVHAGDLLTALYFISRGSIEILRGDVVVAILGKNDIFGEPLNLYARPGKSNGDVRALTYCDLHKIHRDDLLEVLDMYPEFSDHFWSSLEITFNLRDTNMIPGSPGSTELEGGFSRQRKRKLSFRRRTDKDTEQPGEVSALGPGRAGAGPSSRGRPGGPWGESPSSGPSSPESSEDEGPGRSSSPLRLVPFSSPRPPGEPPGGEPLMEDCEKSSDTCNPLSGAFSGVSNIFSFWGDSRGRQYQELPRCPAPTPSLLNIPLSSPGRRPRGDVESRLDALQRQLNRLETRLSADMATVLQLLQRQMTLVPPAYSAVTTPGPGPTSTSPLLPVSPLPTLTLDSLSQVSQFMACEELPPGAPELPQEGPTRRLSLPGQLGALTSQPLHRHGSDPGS

This test has as its target human ether-à-go-go-related gene (hERG) potassium channel (human, UniProt Q12809). Nature of the test: primary screen, population patch clamp on CHO cells stably expressing hERG; higher = less effect of the substance.
`C=CCN(c1ccccc1C(=O)O)S(=O)(=O)c1ccc(NC(=O)OC)cc1`: the “hERG current change (%, negative = inhibition) at 10uM” value is recorded as 4.39%.

Consider `O=C(N/N=C/c1cccs1)c1cccc(NC(=O)c2ccc(Cl)cc2)c1`, for which the “hERG current change (%, negative = inhibition) at 10uM” value is 7.57%.

On to `O=C(/C=C/c1cccc([N+](=O)[O-])c1)N1CCN(S(=O)(=O)c2cccs2)CC1`, for which the “hERG current change (%, negative = inhibition) at 10uM” value is -62.2%.

For the molecule `CCN(CC)CCn1c(NC(=O)c2ccccc2O)nc2ccccc21`, the “hERG current change (%, negative = inhibition) at 10uM” value is listed as -68%.

Consider `CC(C)CC(NS(=O)(=O)OCC(Cl)(Cl)Cl)c1ccccc1` (stereo not shown), for which the “hERG current change (%, negative = inhibition) at 10uM” value is 1.57%.

As to `Cn1cc(-c2ccccc2C(=O)O)c(=O)c2cc(Cl)ccc21`, the “hERG current change (%, negative = inhibition) at 10uM” value was 20.9%.

Take `COc1ccc(/C=N/NC(=O)c2ccc(O)cc2)cc1CN1CCCc2ccccc21`: the “hERG current change (%, negative = inhibition) at 10uM” value is reported as 0.817%.

Consider `Cc1onc(-c2ccccc2)c1C(=O)NCC(O)c1ccccc1` (stereo not shown), for which the “hERG current change (%, negative = inhibition) at 10uM” value was 5%.

`COc1ccccc1N1CCN(C(=O)c2cccc(S(=O)(=O)N3CCCCCC3)c2)CC1`: the “hERG current change (%, negative = inhibition) at 10uM” value is -77%.

Consider `COc1cccc(CN(C)CC2CCCN(CCc3ccccc3C)C2)c1` (stereo not shown), for which the “hERG current change (%, negative = inhibition) at 10uM” value is reported as -109%.

`COc1ccc(S(=O)(=O)N2CCN(Cc3c[nH]c4ccccc34)CC2)cc1`: the “hERG current change (%, negative = inhibition) at 10uM” value is given as -24.9%.

With `C=C(Cl)CSC(=S)N(CC)CC`, the “hERG current change (%, negative = inhibition) at 10uM” value was 12.1%.

For the molecule `O=C(NCCCN1CCCC1=O)C1CCN(S(=O)(=O)c2c(Cl)cccc2Cl)CC1`, the “hERG current change (%, negative = inhibition) at 10uM” value is -0.379%.

`COc1c(Cl)cc(Cl)cc1C(=O)Nc1ccc(NC(=O)c2cccs2)cc1`: the “hERG current change (%, negative = inhibition) at 10uM” value turned out to be 13.2%.

As for `COc1ccc(CNC(=O)C(C)n2nc(C)c3c(C)n(-c4ccccc4)nc3c2=O)c(OC)c1` (stereo not shown), the “hERG current change (%, negative = inhibition) at 10uM” value is listed as -8.08%.

Consider `Cc1ccc(C(C(=O)NCc2ccco2)N(C(=O)CNC(=O)c2cccs2)c2ccc(C)cc2C)cc1` (stereo not shown), for which the “hERG current change (%, negative = inhibition) at 10uM” value is reported as -10.3%.

Turning to `Cc1cccc(C)c1NC(=O)CN1CCc2ccccc2C1`, the “hERG current change (%, negative = inhibition) at 10uM” value was 8.31%.

As for `O=C1C=C(c2cc3ccccc3s2)C[C@@H](c2ccc(F)cc2)C1`, the “hERG current change (%, negative = inhibition) at 10uM” value is 5.01%.

Regarding `Cc1ccc(C)n1-c1nnc(N2CCC(C(=O)NCCCN3CC(C)CC(C)C3)CC2)s1` (stereo not shown), the “hERG current change (%, negative = inhibition) at 10uM” value is -17.7%.

On to `COc1ccccc1CNC(=O)C1CCN(S(=O)(=O)c2cccc([N+](=O)[O-])c2)CC1`, for which the “hERG current change (%, negative = inhibition) at 10uM” value is on record as -3.34%.

Consider `O=C(Nc1cccc(Cl)c1)c1cc([N+](=O)[O-])ccc1N1CCN(CCO)CC1`, for which the “hERG current change (%, negative = inhibition) at 10uM” value is listed as -53%.

For `CCOC(=O)CN1C(=O)COc2ccc(Cl)cc21`, the “hERG current change (%, negative = inhibition) at 10uM” value is 19.2%.

With `Cc1cc(C)c2nc(SC3CCOC3=O)cc(C)c2c1` (stereo not shown), the “hERG current change (%, negative = inhibition) at 10uM” value was determined as 4.23%.

With `O=C(CN1CCN(c2ccc(F)cc2)CC1)Nc1ccc(F)c(F)c1`, the “hERG current change (%, negative = inhibition) at 10uM” value is recorded as -27.8%.

For the molecule `CC(CCc1ccccc1)NC(=S)NC1CCCCC1` (stereo not shown), the “hERG current change (%, negative = inhibition) at 10uM” value was 12%.

Turning to `CC12CCC(C(=O)Nc3cccc(Cl)c3Cl)([C@H](Br)C1=O)C2(C)C` (stereo partly shown), the “hERG current change (%, negative = inhibition) at 10uM” value is recorded as -39.6%.

In the case of `O=C(NC(=O)N1CCCCC1)c1ccc(Cl)cc1`, the “hERG current change (%, negative = inhibition) at 10uM” value is recorded as 15.7%.

For the molecule `CCOc1ccc(NC(=O)CN2CCN(c3ccc(F)cc3)CC2)cc1`, the “hERG current change (%, negative = inhibition) at 10uM” value was -22.2%.

Turning to `Fc1ccccc1N1CCN(CC2CCCCC2)CC1`, the “hERG current change (%, negative = inhibition) at 10uM” value is -1.99%.

For the molecule `Cc1csc2ncnc(N3CCN(C(=O)Nc4ccc(OC(F)(F)F)cc4)CC3)c12`, the “hERG current change (%, negative = inhibition) at 10uM” value is -68%.

For `O=C(c1ccc2nc3ccc(Cl)cc3c(=O)n2c1)N1CCOCC1`, the “hERG current change (%, negative = inhibition) at 10uM” value was -55.3%.

`O=C(Nc1ccccc1)OC1C2CCC1C(N1CCCCC1)CC2` (stereo not shown): the “hERG current change (%, negative = inhibition) at 10uM” value is -37.5%.

For the molecule `O=C(c1ccc(-c2ccc(Cl)cc2)o1)N1CCN(c2ccc([N+](=O)[O-])cc2Cl)CC1`, the “hERG current change (%, negative = inhibition) at 10uM” value is given as 3.9%.

On to `C/C(=N\NC(=O)CNc1ccccc1)c1ccccc1`, for which the “hERG current change (%, negative = inhibition) at 10uM” value was -12.8%.

With `OC1(c2ccc3c(c2)OCO3)CCN(Cc2ccccn2)CC1`, the “hERG current change (%, negative = inhibition) at 10uM” value worked out at -6.96%.

Take `CCOC(=O)C1CCN(C(=O)CCNS(=O)(=O)c2ccc3c(c2)CCN3C(=O)CC)CC1`: the “hERG current change (%, negative = inhibition) at 10uM” value is 7.82%.

As for `COc1ccccc1CCNC(=O)CN1C(=O)NC2(CCCC2)C1=O`, the “hERG current change (%, negative = inhibition) at 10uM” value is on record as -9.26%.

Consider `C/C(=N\NC(=O)CN(c1ccc(C)cc1)S(C)(=O)=O)c1cccs1`, for which the “hERG current change (%, negative = inhibition) at 10uM” value was -8.31%.

On to `CC1(C)Cc2c(sc(NC(=O)C(C)(C)C)c2C#N)C(C)(C)N1`, for which the “hERG current change (%, negative = inhibition) at 10uM” value is on record as 3.16%.

Regarding `COc1ccc(C[C@H]2NC[C@H](O)[C@H]2OC(C)=O)cc1`, the “hERG current change (%, negative = inhibition) at 10uM” value was determined as 5.98%.

`O=C(NCc1ccco1)c1ccc(Cl)c(S(=O)(=O)N2CCCC2)c1`: the “hERG current change (%, negative = inhibition) at 10uM” value amounted to -9.61%.

On to `COC(=O)c1ccc(N2CCOCC2)c(NC(=O)c2ccc(Br)o2)c1`, for which the “hERG current change (%, negative = inhibition) at 10uM” value amounted to 7.34%.

Regarding `CN(C)c1nc(N2CCN(c3ccccc3)CC2)c(C#N)c(=O)o1`, the “hERG current change (%, negative = inhibition) at 10uM” value came to -16.9%.

With `Cc1ccc(OCC(O)CN2CC3(C)CC2CC(C)(C)C3)cc1.O=C(O)C(=O)O` (stereo not shown), the “hERG current change (%, negative = inhibition) at 10uM” value is -53.6%.

For the molecule `CN(CC1CCCCO1)C(=O)c1cc(COc2ccc(F)cc2Cl)on1` (stereo not shown), the “hERG current change (%, negative = inhibition) at 10uM” value is reported as -87.1%.

Regarding `CCOc1ccc2c(c1)nc(C)n2C`, the “hERG current change (%, negative = inhibition) at 10uM” value is 11.7%.

As to `Cn1c(N)c(C(=O)COC(=O)CSc2ccc3ccccc3c2)c(=O)n(C)c1=O`, the “hERG current change (%, negative = inhibition) at 10uM” value is given as -1.77%.

As for `CN(C)CCNC(=O)c1sc2nc(-c3ccccc3)cc(C(F)(F)F)c2c1N`, the “hERG current change (%, negative = inhibition) at 10uM” value is given as -57.8%.

`CCCCN(CC)CCNC(=O)Cn1cnc2sc(C)c(S(=O)(=O)N3CCC(C)CC3)c2c1=O`: the “hERG current change (%, negative = inhibition) at 10uM” value is listed as -19.1%.

With `CC1CC(Nc2ccccc2N)=CC(=O)O1` (stereo not shown), the “hERG current change (%, negative = inhibition) at 10uM” value is given as 11.7%.

As for `CCOc1ccc(CN(C)C(=O)c2ccc(NC(=O)CC3SC(N4CCCC4)=NC3=O)cc2)cc1` (stereo not shown), the “hERG current change (%, negative = inhibition) at 10uM” value was 7.53%.

For `O=C(CN1CCC(n2nnc3cc(F)ccc32)CC1)N1CCc2ccccc2C1`, the “hERG current change (%, negative = inhibition) at 10uM” value is reported as -58.1%.

Take `O=c1cc(-c2cc3ccccc3o2)c2cc(O)ccc2o1`: the “hERG current change (%, negative = inhibition) at 10uM” value is 13.3%.

On to `COc1ccc(S(=O)(=O)Cc2ccc(C(=O)NCc3ccccc3OC)o2)cc1`, for which the “hERG current change (%, negative = inhibition) at 10uM” value was -41.6%.

Consider `O=C(c1ccc(=O)[nH]c1)N1CCN(S(=O)(=O)c2cc(C(F)(F)F)ccc2Cl)CC1`, for which the “hERG current change (%, negative = inhibition) at 10uM” value was determined as -13.4%.

With `CC(C)CN(Cc1cc2ccccc2[nH]c1=O)C(=O)c1cccnc1`, the “hERG current change (%, negative = inhibition) at 10uM” value is reported as -1.54%.

For the molecule `CCN(Cc1ccccc1)C(=O)CCS(=O)(=O)c1cc2c(cc1Cl)NC(=O)CO2`, the “hERG current change (%, negative = inhibition) at 10uM” value is -50.7%.

Consider `Cc1nc2ccccn2c1C(=O)NCc1cccnc1`, for which the “hERG current change (%, negative = inhibition) at 10uM” value is given as -3.36%.

With `O=C1N(Cc2cccc(Cl)c2)C[C@@H]2C[C@@H](c3cccn3-c3ccccn3)N3CCC[C@@]123`, the “hERG current change (%, negative = inhibition) at 10uM” value is -73.5%.

In the case of `Cc1cc(C(=O)N/N=C/c2ccc(-c3cccc(Br)c3)o2)n[nH]1`, the “hERG current change (%, negative = inhibition) at 10uM” value was 12.4%.

Regarding `Cc1ccccc1-n1nc(C)c2cc(C(=O)NCc3cccnc3)sc21`, the “hERG current change (%, negative = inhibition) at 10uM” value was -31%.
